# Literature values in PubChem BioAssay AID977611.
# About 3,900 (100%) of roughly 3,900 compounds were called active. Cut-off not given; nearly all actives show Kd up to about 4200 µM. So high a share suggests a set chosen from earlier hits. The list shows a part of the results. Where a SMILES comes first, the peptide text is derived from it. Residues, ends and D or L forms follow the SMILES beside them.
# Experiment: PubChem AID 977611
# Details: PDB protein-ligand complexes, literature Kd
compound,measurement,setting,value
H-VNPTGCARSEPKMS-OH,Kd,"protein: WD repeat-containing protein 5, WDR5, PDB entry 4ery",0.054 µM (active)
H-INPTGCARSEPKI-OH,Kd,"protein: WD repeat-containing protein 5, WDR5, PDB entry 4erq",0.075 µM (active)
C[C@H](NC(=O)[C@H](CC(=O)O)NC(=O)[C@H](CCCCN)NC(=O)[C@H](CO)NC(=O)[C@H](C)NC(=O)[C@@H](N)CO)C(=O)O (H-SASKDA-OH),Kd,"protein: Histone-lysine N-methyltransferase SETD7 (Y335F mutant), PDB entry 4j7i",8.8 µM (active)
H-KEKSD-OH,Kd,"protein: Coatomer subunit beta', PDB entry 4j77",3.4 µM (active)
NC(N)=N/C=C/C[C@H](N[C@H](CCC(=O)O)C(=O)O)C(=O)O,Kd,"protein: Nopaline-binding periplasmic protein NocT WT, PDB entry 4pox",3.7 µM (active)
CC(C)(C)c1cccc(C2C=CC=NC2=O)c1 (stereo not given),Kd,"protein: RNA-directed RNA polymerase, PDB entry 4ih7",5.8 µM (active)
NC1NC(=O)c2[nH]cc(CN3C[C@H](CO)[C@@H](O)C3)c2N1 (stereo not given in full),Kd,"protein: Purine nucleoside phosphorylase (W16Y, W94Y, W178Y, H257W mutation), PDB entry 4ear",0.000151 µM (active)
CC1(C)CNC(=[N+]2CCN(c3ncnc4sc(CC(F)(F)F)cc34)CC2)S1,Kd,"protein: Menin (A541T mutation), PDB entry 4gq4",0.022 µM (active)
C[C@H](NC(=O)[C@H](CCCCN)NC(=O)[C@H](CC(=O)O)NC(=O)[C@@H](N)CCCCN)C(=O)N[C@@H](CCCCN)C(=O)N[C@@H](CO[P+](O)(O)O)C(=O)N[C@@H](CS)C(=O)O,Kd,"protein: 14-3-3 PROTEIN ZETA/DELTA, PDB entry 4bg6",0.069 µM (active)
CC(C)[C@H](NC(=O)[C@H](CO[P+](O)(O)O)NC(=O)[C@H](CCCCN)NC(=O)[C@H](CCCNC(N)N)NC(=O)[C@H](CCCNC(N)N)NC(=O)[C@@H](N)CCCCN)C(=O)O,Kd,"protein: 14-3-3 protein sigma, PDB entry 4fr3",0.07 µM (active)
CC(C)[C@H](NC(=O)[C@H](CO[P+](O)(O)O)NC(=O)[C@H](CCCCN)NC(=O)[C@H](CCCNC(N)N)NC(=O)[C@H](CCCNC(N)N)NC(=O)[C@H](C)N)C(=O)O,Kd,"protein: 14-3-3 protein sigma, PDB entry 3ux0",0.55 µM (active)
NC(=NCC[C@H](N)C(=O)O)NO,Kd,"protein: Arginase, PDB entry 4q3u",0.36 µM (active)
CC[C@H](C)[C@H](NC(=O)[C@H](CC(N)=O)NC(=O)[C@@H](N)Cc1ccccc1)C(=O)N[C@H](C(=O)NCC(=O)N[C@H](C(=O)N[C@H](C(=O)N[C@@H](Cc1ccc(O)cc1)C(=O)N1CCC[C@H]1C(=O)O)[C@@H](C)O)[C@@H](C)O)C(C)C (H-FNIVGTTYP-OH),Kd,"protein: Gephyrin GephE, PDB entry 4tk2",190 µM (active)
CC[C@H](C)[C@H](NC(=O)[C@@H](NC(=O)[C@@H](NC(=O)[C@H](CCCCN)NC(=O)[C@H](CC(=O)O)NC(=O)[C@@H](N)C(C)C)C(C)C)C(C)C)C(=O)N[C@@H](CC(N)=O)C(=O)N1CCC[C@H]1C(=O)N[C@@H](Cc1ccc(O)cc1)C(=O)N[C@@H](Cc1ccccc1)C(=O)NCC(=O)O (H-VDKVVINPYFG-OH),Kd,"protein: Malcavernin CCM2 PTB domain, PDB entry 4wj7",13 µM (active)
CC[C@H](C)[C@H](NC(=O)[C@@H](NC(=O)[C@H](Cc1ccc(O)cc1)NC(=O)[C@H](C)N)[C@@H](C)O)C(=O)N[C@@H](CS)C(=O)N[C@@H](C)C(=O)NCC(=O)N[C@H](C(=O)N[C@@H](CCC(N)=O)C(=O)N[C@H](C(=O)N[C@@H](CC(=O)O)C(=O)N1CCC[C@H]1C(=O)O)[C@@H](C)O)[C@@H](C)O (H-AYTICAGTQTDP-OH),Kd,"protein: Dynein light chain 1, cytoplasmic LC8, PDB entry 4qh7",1.14 µM (active)
H-FNIVGTTYPC-OH,Kd,"protein: Gephyrin GephE, PDB entry 4u90",0.288 µM (active)
CC[C@H](C)[C@H](NC(=O)[C@H](CO)NC(=O)[C@@H](N)Cc1ccccc1)C(=O)N[C@H](C(=O)NCC(=O)N[C@H](C(=O)N[C@@H](CC(C)C)C(=O)N[C@@H](Cc1ccc(O)cc1)C(=O)N1CCC[C@H]1C(=O)O)[C@@H](C)O)C(C)C (H-FSIVGTLYP-OH),Kd,"protein: Gephyrin GephE, PDB entry 4tk3",8 µM (active)
same,Kd,"protein: Gephyrin GephE, PDB entry 4tk4",8 µM (active)
CC[C@H](C)[C@H](NC(=O)[C@H](CC(N)=O)NC(=O)[C@@H](N)Cc1ccccc1)C(=O)N[C@H](C(=O)NCC(=O)N[C@H](C(=O)N[C@H](C(=O)N[C@@H](Cc1ccc(O)cc1)C(=O)N1CCC[C@H]1C(=O)N[C@H](C(=O)N[C@@H](CC(N)=O)C(=O)O)[C@@H](C)CC)[C@@H](C)O)[C@@H](C)O)C(C)C (H-FNIVGTTYPIN-OH),Kd,"protein: Gephyrin GephE, PDB entry 4tk1",190 µM (active)
NC(N)=NCCC[C@@H](C(=O)O)N1[C@@H](C(=O)O)CC[C@@H]1O,Kd,"protein: Nopaline-binding periplasmic protein NocT-M117N, PDB entry 4pp0",39.9 µM (active)
NC(N)=NCCC[C@@H](C(=O)O)N1[C@H](O)CC[C@@H]1C(=O)O,Kd,"protein: Nopaline-binding periplasmic protein NocT WT, PDB entry 4pow",0.5 µM (active)
C[N+](C)(C)CCO[P+](O)(O)O,Kd,"protein: Ficolin-2, PDB entry 4nyt",4100 µM (active)
CC(O)C1C(=O)[C@H]2[C@@H]3c4c[nH]c5cccc(c45)C[C@@H]3C(C)(C)N2C1=O (stereo not given in full),Kd,"protein: Sarcoplasmic/endoplasmic reticulum calcium ATPase 1, PDB entry 2EAS",0.007 µM (active)
CC(=O)N[C@H]1[C@H](O[C@H]2[C@H](O)[C@@H](O)CN[C@@H]2CO)O[C@H](CO)[C@@H](O[C@@H]2O[C@H](CO)[C@@H](O[C@@H]3O[C@H](CO)[C@@H](O)[C@H](O)[C@H]3NC(C)=O)[C@H](O)[C@H]2NC(C)=O)[C@@H]1O,Kd,"protein: Lysozyme C, PDB entry 4hp0",0.76 µM (active)
CC(=O)N[C@H]1[C@H](O[C@H]2[C@H](O)[C@@H](O)CN[C@@H]2CO)O[C@H](CO)[C@@H](O[C@@H]2O[C@H](CO)[C@@H](O)[C@H](O)[C@H]2NC(C)=O)[C@@H]1O,Kd,"protein: Lysozyme C, PDB entry 4hpi",14.2 µM (active)
